Assay outcomes (PubChem)
PI5P4Ka inh: PI5P4K alpha (human) kinase inhibition; P48426; PI5P4Kalpha enzyme, ADP-Glo luminescence, 60 min; stronger effect = lower value; max response, %; 1.2% of 330,000 active; AID 652105; active = max response of -50% or lower; inconclusive = between -30% and -50%; inactive = -30% or higher; also: value at the top dose of about 77 µM
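PI5P4Kalpha ADP-Glo assay; 5 microM ATP final; 60 min RT reaction; HEPES pH 7.4/EGTA/CHAPS, 5% DMSO; controls lacking substrate or enzyme; luminescent end-point.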
HP1b binding inh: inhibitors of HP1-beta chromodomain binding to methylated histone tails; P83916; AlphaScreen HP1-beta / biotin-H3K9me3 peptide binding; Potency, µM (series often up to 114 µM), hits mostly inhibitors; 0.56% of 390,000 active; also: nearly all actives have a fitted effect of over 70% in size
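HP1-beta protein (50 nM final) preincubated 30 min at room temperature with biotinylated H3(1-18)K9me3 peptide (50 nM) in PBS pH 7.4, 0.01% Tween-20, then compound added for 30 min. AlphaScreen streptavidin donor/nickel chelate acceptor beads (10 ug/mL final), 30 min dark, luminescence read.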
KDM4E inh: inhibitors of human JMJD2E histone demethylase; B2RXH2; JMJD2E catalytic domain, FDH-coupled NADH fluorescence (FDH is formaldehyde dehydrogenase); Potency, µM (doses to about 57.1 µM), most hits filed as inhibitors; 1.6% of 230,000 active; AID 2147; active = well fitted inhibition curve with a large enough effect, not every such curve was filed as active; inconclusive = small, poorly fitted or top-dose-only effect, or another doubt; inactive = no such curve, though single readings can be large or run the other way; also: nearly all actives have a fitted effect of over 50% in size
JMJD2A Tudor: inhibitors of human JMJD2A Tudor domain; 4.4% of 390,000 active; AlphaScreen JMJD2A-Tudor / H3K4me3 peptide binding; AID 504339; Potency, µM (series often up to 114 µM), usual class: inhibitors; O75164; also: nearly all actives have a fitted effect of over 50% in size
Target sequence (O75164 whole entry, looked up, the tested form may be a part): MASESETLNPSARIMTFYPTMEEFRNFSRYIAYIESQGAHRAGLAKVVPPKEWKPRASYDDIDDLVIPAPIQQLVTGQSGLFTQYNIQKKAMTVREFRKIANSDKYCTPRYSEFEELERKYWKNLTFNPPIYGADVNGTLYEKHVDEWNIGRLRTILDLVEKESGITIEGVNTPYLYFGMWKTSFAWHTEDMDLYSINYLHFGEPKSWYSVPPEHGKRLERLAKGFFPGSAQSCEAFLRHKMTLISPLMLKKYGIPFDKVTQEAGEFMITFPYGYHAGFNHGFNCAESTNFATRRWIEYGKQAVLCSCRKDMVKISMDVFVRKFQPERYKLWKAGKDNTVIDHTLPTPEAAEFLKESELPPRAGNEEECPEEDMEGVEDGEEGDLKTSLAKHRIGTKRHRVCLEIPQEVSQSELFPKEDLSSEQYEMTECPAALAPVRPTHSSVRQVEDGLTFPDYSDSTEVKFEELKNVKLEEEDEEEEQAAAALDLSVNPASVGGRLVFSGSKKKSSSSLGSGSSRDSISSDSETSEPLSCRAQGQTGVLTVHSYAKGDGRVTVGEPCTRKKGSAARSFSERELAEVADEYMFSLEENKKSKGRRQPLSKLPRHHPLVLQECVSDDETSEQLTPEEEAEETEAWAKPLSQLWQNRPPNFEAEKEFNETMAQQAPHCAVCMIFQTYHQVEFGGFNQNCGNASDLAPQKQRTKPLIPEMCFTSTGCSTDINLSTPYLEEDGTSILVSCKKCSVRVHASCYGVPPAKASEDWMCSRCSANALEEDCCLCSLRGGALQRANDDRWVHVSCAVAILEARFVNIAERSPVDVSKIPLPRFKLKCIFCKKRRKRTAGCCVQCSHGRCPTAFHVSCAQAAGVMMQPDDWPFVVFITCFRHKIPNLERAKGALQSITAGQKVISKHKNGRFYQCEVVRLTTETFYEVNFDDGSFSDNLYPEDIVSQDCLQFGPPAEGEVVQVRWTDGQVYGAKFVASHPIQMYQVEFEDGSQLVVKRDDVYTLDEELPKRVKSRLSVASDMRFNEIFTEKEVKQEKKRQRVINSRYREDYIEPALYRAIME
BAZ2B inh: BAZ2B (human) inhibition; AlphaScreen BAZ2B-H3K14Ac peptide displacement; Potency, µM (titrated, usually from 114 µM), actives largely listed as inhibitors; 4.4% of 360,000 active; also: nearly all actives have a fitted effect of over 60% in size
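Compounds, titrated to a top concentration of 110 uM, were incubated 30 min at room temperature with preformed BAZ2B/acetyl-K14 H3 peptide complex (50 nM each). Proximity signal was measured by AlphaScreen after 20 min with beads.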
L3MBTL1 block: blocks human L3MBTL1; AlphaScreen L3MBTL1–H3K9me1 peptide binding; 0.66% of 230,000 active; Potency, µM (highest dose often 57.1 µM), usual class: inhibitors; Q9Y468; also: nearly all actives have a fitted effect of over 60% in size
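L3MBTL1 50 nM + b-AHA-H3(1-15)K9me1 75 nM, 30 min RT; compound added, 30 min RT; streptavidin donor/Ni-chelate acceptor beads 10 ug/mL each final, 30 min RT dark; AlphaScreen read.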
Numbers stand for hits; n = inactive; u = inconclusive; x = no result shown; [ ] = dose if it differs, or a comment. Shown are actives, neighbours in structure and some others; about 5.7% of the full set was active somewhere. Unless noted, calls follow the shape of the dose curve; as a rule, active = well fitted inhibition curve with a large enough effect; inconclusive = small, poorly fitted or top-dose-only effect; inactive = no such curve, though single readings can be large or run the other way.

SMILES	PI5P4Ka inh	HP1b binding inh	KDM4E inh	JMJD2A Tudor	BAZ2B inh	L3MBTL1 block
Cc1c(N=Cc2cc(Br)cc(Br)c2O)cccc1C(=O)O	-58	n	n	n	n	n
COc1cccc(CNC(=O)c2ccc3c(c2)N(C)C(=O)C2CCCCN32)c1 (configuration not stated)	x	n	x	n	n	x
COc1ccc(/C=C2\SC(=S)N(CCCC(=O)N3CCOCC3)C2=O)cc1	n	n	x	50µM	x	x
Cc1ccc(S(=O)(=O)N2CCc3c2cc([N+](=O)[O-])cc3[N+](=O)[O-])cc1	n	u	x	32µM	u	x
CCOc1cc(S(=O)(=O)n2ccnc2)ccc1Cl	n	n	n	n	79.4µM	n[11.4 µM]
NC(=O)CC(NC(=O)c1ccccc1)c1ccc(N2CCCCCC2)c([N+](=O)[O-])c1 (configuration not stated)	n	u	x	44.7µM	u	n
COc1ccc(CNC(=O)C2CCCN(C(=O)N3CCOc4ccccc43)C2)cc1 (configuration not stated)	x	n	x	n	n	x
O=C(Nc1ccc(-c2nc3ncccc3o2)cc1)c1ccc(Br)o1	n	n	u	n	n	n
Cc1ccc(NC(=O)C(Cc2c[nH]c3ccccc23)NC(=O)OCC(C)C)cc1 (configuration not stated)	x	n	x	n	n	x
Cc1ccc(NC(=O)Cn2c(-c3ccc(F)cc3)cnc2SCC(=O)Nc2c(C)cccc2C)cc1	n	n	n	n	n	n
Cn1c2ccsc2c2cnn(Cc3ccccc3F)c(=O)c21	x	x	x	n	x	x
Cc1cc(C(=O)N/N=C/c2cc(Cl)cc([N+](=O)[O-])c2O)c2ccccc2n1	n	u	5.62µM	56.2µM	39.8µM	u
O=C(COC(=O)CNC(=O)c1ccccc1)Nc1nnc(-c2ccccc2)o1	n	n	x	u	u	n
O=C(CSc1nnc(CNC(=O)c2cccs2)o1)Nc1ccc(Cl)cc1	n	n	x	n	n	x
CCN(c1ccc(NC(=O)COC(=O)c2cccs2)cc1)C(C)C	n	u	n	45µM	u	x
Cc1cccc(Nc2nc(N)nc(N)c2N=O)c1	-51	n	x	n	x	x
COc1ccccc1N1CCN(CC(O)COc2ccc(Cl)c(C)c2)CC1 (configuration not stated)	x	n	x	89µM	u	x
NS(=O)(=O)c1ccc(NC(=O)c2c(Cl)cccc2Cl)cc1	u	n	n	28.2µM	n	n
O=c1[nH]c(NC2CCCCC2)nnc1Cc1ccccc1	n	n	n	50µM	n	n
COc1ccc(NC(=O)CN(C)C(C)C(=O)N2CCCCC2)cc1 (configuration not stated)	x	n	u	0.89µM	22µM	x
CCOC(=O)C1C(=O)C(C(C)=O)C(=O)CC1CC(C)SCC (configuration not stated)	x	n	n	89µM	n	x
CCOc1ccc(/C=N/NC(=O)C(=O)N2CCCCCC2)c2ccccc12	n	n	x	n	70.8µM	x
COc1cc(NC(=O)CCc2c(C)nn(-c3ccc4nnc(C)n4n3)c2C)cc(OC)c1OC	x	n	x	n	n	x
CCOC(=O)c1cc2c(=O)n3ccccc3nc2n(C(C)C)c1=NC(=O)C(C)(C)Oc1ccc(Cl)cc1	x	n	x	n	n	x
NS(=O)(=O)c1ccc(CCNCC(=O)NCc2ccccc2Cl)cc1	n	n	x	28µM	50µM	x
SMILES	PI5P4Ka inh	HP1b binding inh	KDM4E inh	JMJD2A Tudor	BAZ2B inh	L3MBTL1 block
CCOC(=O)N1CCN(C2=C(NS(=O)(=O)c3ccccc3)C(=O)c3ccccc3C2=O)CC1	n	u	x	u	31.6µM	x
Cc1ccc(C(C)C)c(OCC(O)CN2CC(C)OC(C)C2)c1 (configuration not stated)	n	n	n	n	n	n
O=C(NCCO)C1CCN(S(=O)(=O)c2ccc(F)cc2)CC1	n	n	n	n	n	n
Oc1ccc(/C=N/N=C(c2ccccc2)c2ccccc2)c(O)c1O	u	44.7µM	14.1µM	56.2µM	25.1µM	3.55µM
CCC1CCc2nc3sc(C(=O)Nc4ccc(C)cc4)c(N)c3cc2C1 (configuration not stated)	x	n	x	n	n	x
CCOC(=O)CCCCN(Cc1ccccc1F)S(=O)(=O)c1ccc(F)c(C(=O)Nc2cc(Cl)cc(Cl)c2)c1	x	n	x	n	n	x
Cc1cc(C)c2oc(-c3cccc(NC(=O)COc4ccc([N+](=O)[O-])cc4)c3)nc2c1	x	n	x	n	n	x
Cc1cc(C)n(CC(O)Cn2c3ccccc3c3ccccc32)n1 (configuration not stated)	n	n	n	n	n	x
C#CCOCCOCCOCCNc1nc(N2CCOCC2)nc(N2CCN(C(=O)[C@H](CC(N)=O)n3cc([C@@H](N)C(C)C)nn3)CC2)n1	n	n	x	n	x	n
CC(=O)Nc1ccc(S(=O)(=O)NCC2CCC(C(=O)NCCc3ccc(C)cc3)CC2)cc1 (configuration not stated)	x	n	x	n	n	x
COc1cc2[nH]c(=S)n(NC(=O)CC(C)C)c(=O)c2cc1OC	x	n	n	3.5µM	u	x
CCOC(=O)C1CCN(Cc2ccc(O)c(OC)c2)CC1	n	u	u	3.2µM	u	n
N#C/C(=C\c1ccc(Cl)cc1)c1n[nH]c(Cn2cncn2)n1	n	n	u	u	u	x
CCC(CC)C(=O)N(C)c1c(C)nc2c(OCc3cc(Cl)cc(Cl)c3)cccn12	n	x	x	x	x	x
CCS(=O)(=O)N1CCC(C(=O)NCCC(C)C)CC1	x	n	x	n	n	x
Cc1c(C(=O)N2CCN(C)CC2)oc2ccc(Br)cc12	n	n	x	n	n	n
CCC(C)C(NC(=O)OC(C)(C)C)C(=O)NC1COC2CC(n3cc(C)c(=O)[nH]c3=O)OC12 (configuration not stated)	x	n	x	n	x	x
CC1CCN(C(=O)c2ccc3c(c2)N(Cc2ccccc2)C(=O)c2ccccc2S3(=O)=O)CC1	x	n	x	n	n	x
O=[N+]([O-])c1ccc(N/N=C2/CCCCC2c2ccccn2)cc1 (configuration not stated)	n	n	n	16µM	u	u
CCOc1cc(C2C(C#N)=C(N)OC(C)=C2C(C)=O)cc(Br)c1O (configuration not stated)	x	n	n	89µM	u	n[11.4 µM]
Cc1c(C(=O)N2CCOCC2)c(S(=O)(=O)Nc2ccc(Br)cc2F)c(C)n1C	n	n	x	18µM	n	x
CCOC(=O)N1CCC(N2CCN(S(=O)(=O)CC)CC2)CC1	x	u	n	4.5µM	n	n
CC1CCC2(CC1)NC(=S)N(c1ccccc1)N2 (configuration not stated)	n	n	u	n	79µM	x
CCCCC(=O)Nc1ccc2nc(SCC(=O)N3CCc4ccccc43)sc2c1	x	n	x	n	n	x
CCOc1ccc(CN(C(=O)c2nc(SC)ncc2Cl)C2CCS(=O)(=O)C2)cc1 (configuration not stated)	x	n	x	n	n	x
SMILES	PI5P4Ka inh	HP1b binding inh	KDM4E inh	JMJD2A Tudor	BAZ2B inh	L3MBTL1 block
CN=c1sc(C(=O)Nc2cccc(Cl)c2)cc(=O)n1C	-62	n	n	45µM	n	n
CCc1cc(OCCCCNCc2ccccc2)ccc1Cl	n	n	u	6.3µM	u	n
CC(C)Oc1cccc(NC(=O)C2(C)CCN2C(=O)C(C)C)c1 (configuration not stated)	n	x	x	x	x	x
Cc1ccnc(Nc2nc(-c3ccc(O)c(O)c3)cs2)c1	n	u	x	56µM	40µM	n
Nc1cccc(S(=O)(=O)c2cccc(N)c2)c1	n	n	n	n	n	n
O=C(O)c1ccc(-n2cccc2/C=C2/NC(=O)N(c3cccc(Cl)c3)C2=O)cc1	-79	u	n	20µM	16µM	x
COc1cccc([C@@H]2Nc3ccc(C(=O)O)cc3[C@@H]3C=CC[C@@H]32)c1OC	x	n	x	n	n	x
O=C(NN=Cc1cc(Cl)ccc1[N+](=O)[O-])c1cccc2ccccc12	n	n	x	n	x	x
CC(c1ccccc1)C1OCC(C[N+]2(C)CCCCC2)O1 (configuration not stated)	n	u	n	56µM	n	x
